This is a sample that favours compounds with a hit; in the whole collection about 2.9% have one here.
ATXN viability = reduces viability in counter-screen for ATXN expression inhibitors | hit rate 0.49% among 400,000 | AID 651635 | S2 cells (HEK-293 line with an ATXN2-luciferase reporter) viability, CellTiter-Fluor protease fluorescence, 24 h | Potency, µM (series often up to 56.7 µM), most hits filed as cytotoxic; also: nearly all actives have a fitted effect of over 40% in size
Nrf2 activator = activates Nrf2 signaling. hit rate 0.31% among 410,000. AREc32 ARE-luciferase reporter (MCF7-derived line), luminescence, 24 h. Potency, µM (titrated, usually from 46.1 µM), for the others: at the top dose activation, most hits filed as activators; also: % of control where 0% means no effect; nearly all actives have a fitted effect of over 65% in size
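Quantitative high-throughput format: AREc32 reporter cells, 1000 per well, received compound by pin transfer and were incubated 24 hr at 37 deg C, 5% CO2, before Steady-Glo luminescence detection.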
Nrf2 inh = inhibitors of Nrf2 signaling. A549 ARE-Fluc reporter, luciferase luminescence, 18-24 h. Potency, µM (highest dose often 46 µM), without a hit: at the top dose activity change, negative = inhibition, most hits filed as inhibitors. hit rate 2.1% among 360,000. AID 504444; also: % is scaled to controls: 0 for no effect and ±100 for the full control effect; nearly all actives have a fitted effect of over 60% in size
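Concentration-response testing used A549 ARE_Fluc cells at 5000 cells/well. Following an 18-24 h compound incubation, viability was read by fluorescence (Ex 405/Em 525) and luciferase output by luminescence.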
A549 viability = counter-screen for Nrf2 inhibitors: cytotoxicity in A549 cells | A549 ARE-Fluc cells, CellTiter-Fluor viability, 18-24 h | AID 504648 | hit rate 0.16% among 390,000 | Potency, µM (doses to about 46 µM), for inactives: at the top dose activity change, negative = cytotoxicity, actives largely listed as inhibitors; also: % is scaled to controls: 0 for no effect and ±100 for the full control effect
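Cytotoxicity counterscreen: CellTiter-Fluor fluorescence was measured in A549 ARE_Fluc cells after 18-24 h of compound exposure in a concentration series. The subsequent BugLite luminescent read reports ARE-luciferase activity.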
ATXN2 expr inh = reduces ATXN2 reporter expression in HEK-293 cells; HEK-293 ATXN2-luciferase reporter, luminescence, 24 h; Potency, µM (doses to about 57 µM), for the others: at the highest dose activity change, negative = inhibition, usual class: inhibitors; hit rate 0.72% among 360,000; also: % is scaled to controls: 0 for no effect and ±100 for the full control effect; nearly all actives have a fitted effect of over 55% in size
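qHTS (up to 57 uM final) was run with 24 h compound exposure of reporter cells at 37 °C. Each well was multiplexed: SteadyGlo luminescence measured ATXN2-luciferase expression after a fluorogenic Gly-Phe-AFC viability readout (25 uM final).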
Active calls of the source: *; i = inactive; ? = inconclusive; · = not tested or not shown; ! = a repeat was not active; [ ] = another dose, or the depositor's remark. Calls follow the shape of the dose curve; as a rule, active = well fitted curve in the direction sought with a large enough effect; inconclusive = small, poorly fitted or top-dose-only effect, or another doubt; inactive = no such curve, though single readings can be large; an effect the other way counts as inactive or inconclusive. Potency is read from the fitted curve at half-maximal effect.

SMILES | ATXN viability | Nrf2 activator | Nrf2 inh | A549 viability | ATXN2 expr inh
C[n+]1c2n(c3ccccc31)N=C(c1ccc(-c3ccccc3)cc1)CS2 | ? | -1% | 10µM* | ? | ·
COc1ccc(Cl)cc1NC(=O)CSc1nnc(C2CC2)n1N | ? | 4% | -14% | 3% | -7%
COc1ccc(N2CCN(C(=O)c3c(-c4ccccc4)noc3C)CC2)cc1 | i | 0% | -16% | -1% | -19%
COc1ccc(Br)cc1CN(C)C(=O)c1ccncc1 | i | 0% | 1% | 2% | 6%
Cc1nc(N2CCN(c3ccccn3)CC2)c2c(C)c(C(=O)Nc3ccc(F)cc3F)sc2n1 | ? | 1% | ? | 2% | ?
CSc1ccccc1NC(=O)CSc1n[nH]c(C)c1[N+](=O)[O-] | i | 3% | 3% | 0% | ·
Cc1noc(C)c1/C=N/Nc1ccccn1 | i | ? | -2% | 6% | -27%
COc1ccc(NC(=O)c2c(C)nn(Cc3ccccc3)c2Cl)cc1S(=O)(=O)N1CCOCC1 | ? | 1% | 21µM* | -18% | -8%
O=S(=O)(/C(=C\c1ccc(C(F)(F)F)cc1)c1nc2ccccc2[nH]1)c1ccccc1 | 7.1µM* | -3% | 16µM* | ? | 5µM*
Cc1cccc(N=Nc2cn[nH]c2-c2ccco2)c1 | i | ? | 2% | -13% | 30%
CCn1c(CSCc2ccc(C)cc2)nnc1SCC(=O)N1CCN(c2ccccc2)CC1 | i | 3% | 21µM* | ? | -33%
O=C(CSc1ccccc1F)NC(=O)c1ccc(Cl)cc1 | i | 0% | 1% | 7% | 5%
CN(CCc1ccccn1)C(=S)Nc1ccc(Cl)cc1Cl | i | 0% | 5% | 1% | 20%
Cc1cccc(N(CC(=O)NC(C)(C)C)C(=O)CS(=O)CC(=O)Nc2ccc3c(c2)OCO3)c1 (stereo not drawn) | i | 0% | 5% | -5% | ·
COc1cccc(CNc2ccc(S(=O)(=O)N3CCN(C)CC3)cn2)c1 | i | -1% | -3% | -2% | ·
O=C(N/N=C/c1c(O)n(Cc2ccccc2)c(=O)c2ccccc12)c1cccnc1 | · | 0% | -5% | -7% | 17µM*
COCC1CCCN(C(=O)c2cc(COc3ccc4ncccc4c3)on2)C1 (stereo not drawn) | i | 0% | 8.2µM* | -18% | -15%
COc1ccc(S(=O)(=O)Nc2cccc3c2O[C@H](CN(C)Cc2ccc(Oc4ccccc4)cc2)[C@@H](C)CN([C@H](C)CO)C3=O)cc1 | ? | 0% | 16µM* | -13% | ?
Cc1ccc(-c2ccc(/C=N/c3ncn[nH]3)o2)cc1Cl | i | 4% | 26% | -5% | 16µM*
O=C(NCc1ccco1)c1ccc(COc2cccc3ccccc23)cc1 | i | 3% | 16µM* | -15% | -12%
CN(C)/C=N/NC(=O)c1ccccc1Cl | i | 0% | ? | -2% | ·
Cc1ccccc1OC(=O)c1snnc1C | i | -1% | 27% | 0% | 1%
CC(C)N(C(=O)[C@H]1C[C@H](CC(=O)NCC23CC4CC(CC(C4)C2)C3)C(=O)N2CCc3c([nH]c4cc(-c5ccco5)ccc34)[C@]12C)C(C)C | i | -1% | ? | -21% | 11%
Cc1ccccc1NS(=O)(=O)c1ccc(C(=O)N2CC(C)OC(C)C2)cc1 (stereo not drawn) | i | 0% | ? | -9% | -8%
Cn1c(/C=C/c2ccc([N+](=O)[O-])o2)nc2ccccc2c1=O | 6.3µM* | ? | 21µM* | ? | 7.9µM*
SMILES | ATXN viability | Nrf2 activator | Nrf2 inh | A549 viability | ATXN2 expr inh
NCCNc1ccc(C(=O)N2c3ccccc3Sc3ccccc32)cc1[N+](=O)[O-] | · | 8% | -27% | -5% | ?
O=C(COc1ccc([N+](=O)[O-])cc1)N1CCC(c2nc3ccccc3s2)CC1 | ? | -1% | 15µM* | -25% | -38%
Cc1cc2nn(-c3ccc(F)cc3)nc2cc1NC(=O)c1ccc(OC(C)C)cc1 | i | -1% | 2% | -2% | 13%
c1cc(-c2cnn3cc(-c4ccc(OCCN5CCCCC5)cc4)cnc23)ccn1 | · | · | · | · | 3.9µM*
CC(C)C[C@@H](CN1CCC[C@@H]1CN1C(=S)NC[C@@H]1Cc1ccc(O)cc1)N1C[C@H](Cc2ccc(O)cc2)N(CC2CCCCC2)C1=S | 25µM* | -4% | · | · | ?
O=[N+]([O-])c1ccc(Oc2cccc3cccnc23)c(Cl)c1 | i | 3% | -2% | 0% | -14%
Cc1ccc(S(=O)(=O)N2C[C@H]3n4c(=O)ccc(=O)n4C[C@H](OC(=O)NCC4CCCCC4)[C@@]3(O)C2)cc1 | 22µM* | -5% | · | · | 16µM*

From PubChem BioAssay
